Test results from PubChem BioAssay AID602377 (National Center for Advancing Translational Sciences (NCATS), 2012).
The source made the active and inactive calls. Calls come from the whole dose curve; as a rule, active = well fitted activation curve with a large enough effect; inactive = flat fitted curve, though single readings scatter.

molecular target: Pyruvate kinase PKM (Homo sapiens) (UniProt P14618); experiment: qHTS for Activators of Human Muscle Isoform Pyruvate Kinase: Extended Characterization Using A Lactate Dehydrogenase (LDH) Assay; settings: purified hPK-M2, LDH-coupled NADH fluorescence kinetic
Excerpt: Human pyruvate kinase muscle 2 (hPK-M2)enzyme was supplied as a highly purified (>95% pure) preparation from Harvard Medical School and a secondary assay was used to evaluate compounds. This assay couples the formation of pyruvate from hPK-M2 using lactate dehydrogenase (LDH) and NADH. The depletion of NADH is followed in a fluorescent-based kinetic assay that follows the formation of pyruvate to lactate, as catalyzed LDH (described by Hannaert et al., 2002)1 Pyruvate kinase substrates, PEP and ADP, were present in the assay at 0.1 mM and 4 mM respectively. In this kinetic assay initial rates were determined by following the fluorescence of NADH depletion. NIH Chemical Genomics Center [NCGC] NIH Molecular Libraries Probe Centers Network [MLPCN] MLPCN Grant: MH085679 Assay Submitter (PI): Matthew G. Vander Heiden, Harvard Medical School
Three uL of substrate mix (final concentration, 50 mM Tris-Cl pH 8.0, 200 mM KCl, 15 mM MgCl2, 0.1 mM PEP, 4.0 mM ADP, and 0.2 mM NADH) was dispensed into black-solid 1536 well plates. 23 nL of compounds were delivered by a pin tool and 1 uL of enzyme mix (final concentrations, 10 nM hPK-M2 and 1 uM of LDH) was added. Plates were immediately placed in ViewLux (Perkin Elmer) and NADH fluorescence was determined at 30 second exposure intervals for between 3 and 6 minutes. Data were normalized to the uninhibited and EC100 activation using known activators such as fructose-bis-phosphate.

Pyruvate kinase PKM (Homo sapiens), sequence (P14618 whole entry, looked up, canonical isoform): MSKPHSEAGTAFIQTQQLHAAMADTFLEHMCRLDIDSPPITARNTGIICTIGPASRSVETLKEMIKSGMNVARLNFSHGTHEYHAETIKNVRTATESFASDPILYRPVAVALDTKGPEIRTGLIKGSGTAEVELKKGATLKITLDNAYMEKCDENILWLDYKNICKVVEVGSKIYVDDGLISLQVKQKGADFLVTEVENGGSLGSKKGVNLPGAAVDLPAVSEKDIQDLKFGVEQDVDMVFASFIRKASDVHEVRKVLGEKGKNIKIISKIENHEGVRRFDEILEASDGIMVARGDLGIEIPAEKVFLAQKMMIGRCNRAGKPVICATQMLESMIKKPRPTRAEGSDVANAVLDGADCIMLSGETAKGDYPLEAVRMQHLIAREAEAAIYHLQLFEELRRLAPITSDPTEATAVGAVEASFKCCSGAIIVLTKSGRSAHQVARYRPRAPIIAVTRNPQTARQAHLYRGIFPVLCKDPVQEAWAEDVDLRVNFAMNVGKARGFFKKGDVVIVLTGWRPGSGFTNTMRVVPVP

SMILES	Potency
Cc1cc2c(s1)c1cnn(Cc3cc(F)c(F)cc3F)c(=O)c1n2C	398 nM (active)
Cc1cc2c(s1)c1cnn(Cc3ccc(F)cc3F)c(=O)c1n2C	224 nM (active)
COc1cccc(Cn2ncc3c4sc(S(C)=O)cc4n(C)c3c2=O)c1 (stereo not given)	146 nM (active)
Cc1cc2c(s1)c1cnn(Cc3cc(F)ccc3F)c(=O)c1n2C	447 nM (active)
Cc1cc2c(s1)c1cnn(Cc3c(Cl)ccc(C)c3F)c(=O)c1n2C	562 nM (active)
